Records with an inconclusive call do not appear. Values without a mark were called inactive. Unless noted, calls follow the shape of the full dose curve.
test: qHTS assay to identify small molecule agonists of the hypoxia (HIF-1) signaling pathway - cell viability counter screen (AID 1224844); conditions: HRE-bla ME-180 viability, CellTiter-Glo luminescence, 17 h; series mostly up to 76.8 µM; activity change, negative = cytotoxicity: at the top concentration; also: nearly all actives have a fitted effect of over 50% in size
Outline: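 HRE-bla ME-180 cells, 2,000/well in 0.5% dialyzed FBS medium, treated 17 h at 37C with compounds. Viability read in the same wells as the bla reporter, by CellTiter-Glo luminescence after 30 min at room temperature.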
% is scaled to controls: 0 for no effect and ±100 for the full control effect.

Row | Structure (SMILES) | activity change, negative = cytotoxicity
1 | Cc1ccc(Br)cc1 | 0.677%
2 | CCCCCCCCCCCBr | -3.34% [at 35.3 µM]
3 | Clc1ccc2c(c1)Nc1ccccc1S2 | 7.57% [at 35.3 µM]
4 | Cc1cc(O)c(Cl)cc1C | 0.725%
5 | CCCCCCCCCCCCCCCC(=O)OC | 9.89% [at 15.8 µM]
6 | N#CC1(N)CCCCC1 | 6.83%
7 | CCOC(=O)c1ccc(N(C)C)cc1 | 4.13%
8 | CCCc1ccc(O)c(OC)c1 | -5.51%
9 | CC(=O)OCC(=O)[C@@]1(O)CC[C@H]2[C@@H]3CCC4=CC(=O)C=C[C@]4(C)[C@H]3[C@@H](O)C[C@@]21C | -23.5% [at 35.3 µM]
10 | CCOC(=O)CN1CCCC1=O | -0.513% [at 35.3 µM]
11 | Cc1cc2c(cc1CC(=O)c1sccc1S(=O)(=O)Nc1onc(C)c1Cl)OCO2 | -4.88% [at 35.3 µM]
12 | O=S(=O)(O)c1ccc(Cl)cc1 | 2.92%
13 | COc1cc(OC)cc(OC)c1 | -1.01% [at 35.3 µM]
14 | O=Cc1ccccc1S(=O)(=O)O | 12.1%
15 | CC(C)C(=O)Nc1cccc(C2CN3CCSC3=N2)c1 (stereo not drawn) | 3.13% [at 35.3 µM]
16 | CC1(C)S[C@@H]2[C@H](NC(=O)Cc3ccccc3)C(=O)N2[C@H]1C(=O)O (tested in a mixture with another compound) | 0.743% [at 35.3 µM]
17 | CCCCCCC(O)CO (stereo not drawn) | 5.67%
18 | O=P(O)(O)C(O)(Cc1cccnc1)P(=O)(O)O | 8.2% [at 35.3 µM]

Row | Structure (SMILES) | activity change, negative = cytotoxicity
19 | CCOC(=O)COc1ccc2c(C)c(CCN(CC)CC)c(=O)oc2c1Cl | -1.23% [at 35.3 µM]
20 | Cc1ccccc1C#N | 3.47%
21 | N#Cc1ccccc1C#N | 4.04%
22 | c1coc(Cn2cccc2)c1 | 3.03%
23 | COC(C)(C)CC(C)=O | -2.56%
24 | CC1(C)C(=O)C(C)(C)C1=O | -1.49%
25 | Cc1ccc2cccnc2c1 | -3.77%
26 | CCOC(=O)CC | -0.0415%
27 | COCc1nnc(-c2ccc[n+]([O-])c2)n1-c1c(Cl)c(Cl)cc2[nH]c(=O)c(=O)[nH]c12 | -3.6%
28 | COC(=O)c1c(C)cc(O)c(C)c1O | 10.5%
29 | CC1=C(O)C(=O)CO1 | 6.55%
30 | O=S(=O)(O)CC(O)CCl (stereo not drawn) | 6.59%
31 | O=C(O)COc1ccc2ccccc2c1 | 0.179%
32 | CCC(C)SSC(C)CC (stereo not drawn) | 6.37%
33 | COC(=O)c1ccccc1Cl | 5.07%
34 | C=CCOC(=O)CCCCCCCC | 4.77%
35 | Nc1ccc(C(=O)NCC(=O)O)cc1 | 2.27% [at 35.3 µM]
36 | CC[N+](C)(CC)CC | 7.23%

test: qHTS assay to identify small molecule agonists of H2AX (AID 1224845; active = well fitted activation curve with a large enough effect in the signal ratio in the repeat runs, not every such curve was filed as active; the % refers to the signal ratio); conditions: CHO-K1 phospho-H2AX Ser139 HTRF, 3 h; series mostly up to 154 µM; activation (H2AX phosphorylation): at the top concentration
Outline: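 Phospho-H2AX Ser139 measured by HTRF (ex 320 nm; em 665 and 620 nm) after 24 hr antibody incubation. Compounds, 15 concentrations, 0.76% DMSO, were applied to CHO-K1 cells for 3hr at 37C before lysis.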

Row | Structure (SMILES) | activation (H2AX phosphorylation)
37 | Cc1ccc(Br)cc1 | -1.18%
38 | CCCCCCCCCCCBr | -3.14% [at 70.9 µM]
39 | Cc1cc(O)c(Cl)cc1C | -0.826%
40 | CCCCCCCCCCCCCCCC(=O)OC | 4.71% [at 31.6 µM]
41 | N#CC1(N)CCCCC1 | 0.953%
42 | CCOC(=O)c1ccc(N(C)C)cc1 | -0.297%
43 | CCCc1ccc(O)c(OC)c1 | 0.818%
44 | CC(=O)OCC(=O)[C@@]1(O)CC[C@H]2[C@@H]3CCC4=CC(=O)C=C[C@]4(C)[C@H]3[C@@H](O)C[C@@]21C | 0.242% [at 70.9 µM]
45 | CCOC(=O)CN1CCCC1=O | 0.503% [at 70.9 µM]
46 | Cc1cc2c(cc1CC(=O)c1sccc1S(=O)(=O)Nc1onc(C)c1Cl)OCO2 | -1.19% [at 70.9 µM]
47 | O=S(=O)(O)c1ccc(Cl)cc1 | -0.588%
48 | COc1cc(OC)cc(OC)c1 | -0.787% [at 70.9 µM]
49 | O=Cc1ccccc1S(=O)(=O)O | 2.24%
50 | CC(C)C(=O)Nc1cccc(C2CN3CCSC3=N2)c1 (stereo not drawn) | -3.79% [at 70.9 µM]
51 | CC1(C)S[C@@H]2[C@H](NC(=O)Cc3ccccc3)C(=O)N2[C@H]1C(=O)O (tested in a mixture with another compound) | 0.0194% [at 70.9 µM]
52 | CCCCCCC(O)CO (stereo not drawn) | 0.716%
53 | CCO/C=C1\N=C(c2ccccc2)OC1=O | -0.157%
54 | O=P(O)(O)C(O)(Cc1cccnc1)P(=O)(O)O | -0.317% [at 70.9 µM]
55 | CCOC(=O)COc1ccc2c(C)c(CCN(CC)CC)c(=O)oc2c1Cl | -0.64% [at 70.9 µM]

Row | Structure (SMILES) | activation (H2AX phosphorylation)
56 | Cc1ccccc1C#N | -0.005%
57 | N#Cc1ccccc1C#N | 0.197%
58 | c1coc(Cn2cccc2)c1 | -0.0366%
59 | COC(C)(C)CC(C)=O | -4.06%
60 | CC1(C)C(=O)C(C)(C)C1=O | -3.05%
61 | Cc1ccc2cccnc2c1 | -1.63%
62 | CCOC(=O)CC | -0.617%
63 | COCc1nnc(-c2ccc[n+]([O-])c2)n1-c1c(Cl)c(Cl)cc2[nH]c(=O)c(=O)[nH]c12 | 1%
64 | COC(=O)c1c(C)cc(O)c(C)c1O | -1.3%
65 | CC1=C(O)C(=O)CO1 | 4.57%
66 | O=S(=O)(O)CC(O)CCl (stereo not drawn) | 1.02%
67 | CN(C)CCc1c[nH]c2ccc(C[C@H]3COC(=O)N3)cc12 | 0.669% [at 70.9 µM]
68 | O=C(O)COc1ccc2ccccc2c1 | 1.2%
69 | CCC(C)SSC(C)CC (stereo not drawn) | -2.64%
70 | COC(=O)c1ccccc1Cl | -1.98%
71 | C=CCOC(=O)CCCCCCCC | 1.07%
72 | Nc1ccc(C(=O)NCC(=O)O)cc1 | -3.31% [at 70.9 µM]
73 | CC[N+](C)(CC)CC | -1.29%

test: qHTS assay to identify small molecule agonists of the hypoxia (HIF-1) signaling pathway (AID 1224846; active = well fitted activation curve with a large enough effect in the signal ratio in the repeat runs, not every such curve was filed as active; the % refers to the signal ratio); conditions: HRE-bla ME-180 cells, beta-lactamase ratio, 17 h; series mostly up to 76.8 µM; activation: at the top concentration
Outline: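 HRE-bla ME-180 beta-lactamase reporter cells in medium with 0.5% dialyzed FBS, pre-incubated 5 h then exposed to compounds 17 h at 37C, 5% CO2; reporter induction read with CCF4-AM FRET substrate.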

Row | Structure (SMILES) | activation
74 | Clc1ccc2c(c1)Nc1ccccc1S2 | -0.403% [at 35.5 µM]
75 | CCOC(=O)c1ccc(N(C)C)cc1 | 1.01%
76 | CCOC(=O)CN1CCCC1=O | -0.898% [at 35.5 µM]
77 | O=S(=O)(O)c1ccc(Cl)cc1 | 0.147%
78 | COc1cc(OC)cc(OC)c1 | -1.21% [at 35.5 µM]
79 | O=Cc1ccccc1S(=O)(=O)O | 0.0081%
80 | CCCCCCC(O)CO (stereo not drawn) | 0.424%
81 | CCO/C=C1\N=C(c2ccccc2)OC1=O | -0.428%
82 | O=P(O)(O)C(O)(Cc1cccnc1)P(=O)(O)O | -0.46% [at 35.5 µM]
83 | COC(C)(C)CC(C)=O | -0.97%
84 | CC1(C)C(=O)C(C)(C)C1=O | 0.102%
85 | Cc1ccc2cccnc2c1 | -0.0754%
86 | CCOC(=O)CC | -1.46%
87 | CC1=C(O)C(=O)CO1 | 0.0114%
88 | O=S(=O)(O)CC(O)CCl (stereo not drawn) | 0.204%
89 | CN(C)CCc1c[nH]c2ccc(C[C@H]3COC(=O)N3)cc12 | -1.51% [at 35.5 µM]
90 | O=C(O)COc1ccc2ccccc2c1 | -0.0453%
91 | COC(=O)c1ccccc1Cl | -1.47%
92 | Nc1ccc(C(=O)NCC(=O)O)cc1 | 0.931% [at 35.5 µM]
93 | CC[N+](C)(CC)CC | -1%
